# PubChem BioAssay AID2314 (National Center for Advancing Translational Sciences (NCATS), 2010)
# The campaign covered roughly 300,000 compounds. About 37,000 (12%) were called active. Only a selection was taken, and actives are over-represented in it overall. Unmarked numbers belong to inactive results. No stated cut-off is given here; in the data, active means max response mostly above about 13% (no sharp cut-off); inactive means mostly below about 14%.
# Assay: Cycloheximide Counterscreen for Small Molecule Inhibitors of Shiga Toxin; further: read at 38.3 µM for the half of the compounds with a filed dose; 0% is about no effect
# Details: cell reporter, cycloheximide protein synthesis inhibition counterscreen; hits give high values
row,SMILES,max response
1,CCCCn1nc(C(=O)OCC(=O)Nc2sccc2C(N)=O)c2ccccc2c1=O,11.3%
2,Cn1c(=O)n(C)c2cc(C(=O)Nc3ccc(Br)cc3)ccc21,5.85%
3,CC1CCN(c2c(NCc3ccc(C(=O)NCc4ccccc4)cc3)c(=O)c2=O)CC1,3.3%
4,O=C(O)c1cc([N+](=O)[O-])c(Nc2cccc3ccccc23)c([N+](=O)[O-])c1,-2.68%
5,O=C(COC(=O)Cc1ccccc1)Nc1ccc(F)cc1,-1.31%
6,COc1ccc(CNS(=O)(=O)c2ccc(NC(=O)N3CCCCC3)cc2)cc1,2.3%
7,CCOc1ccccc1N1C(=O)CC(Sc2nccc(C)n2)C1=O (stereo not given),0.743%
8,COc1ccccc1N(CC(=O)NC1CCCC1)C(=O)C1(C)CC(=O)N=C2C=CC(C)=CN21 (stereo not given),-3.56%
9,Nc1c(NCCc2ccccc2)c2ccccc2oc1=O,23.7% (active)
10,Cc1cccc(C(=O)NCCCN2CCCC2=O)c1,-1.36%
11,O=C(CSc1nnc(-c2ccccc2O)o1)NC1CCCCC1,-5.38%
12,CCc1nn(CCCC(=O)Nc2ccc(C)c(C)c2)c(=O)c2cc3occc3n12,0.415%
13,CCOc1ccc(C(=O)NC(=S)Nc2ccc(NC(=O)C(C)C)cc2)cc1[N+](=O)[O-],-1.26%
14,COC(=O)c1ccccc1NC(=O)c1ccc(C#N)cc1,14.4%
15,O=C(NN=C1CCC(=NNC(=O)c2cccnc2)CC1)c1cccnc1,22.4% (active)
16,Cc1c(C(=O)N2CCCC2)c(S(=O)(=O)NCC(C)c2ccccc2)c(C)n1C (stereo not given),-6.59%
17,COc1ccc(-n2nnc3c(=O)n(CC(=O)OCc4ccccc4)cnc32)cc1,0.544%
18,O=C(Nc1cccc(Cl)c1)c1cncn1-c1ccc(F)cc1,6.32%
19,O=C(/C=C/c1ccccc1[N+](=O)[O-])OC1CCCCC1=O (stereo not given),-0.626%
20,CCOC(=O)c1cnc2ccc(F)cc2c1Nc1ccc2c(c1)OCCO2,32.3% (active)
21,CC(C)C(=O)Nc1nnc(SCC(=O)N2C(C)CCCC2C)s1 (stereo not given),1.12%
22,COC(=O)[C@]1(S(=O)(=O)c2ccccc2)C[C@@H]2ON=C(c3ccc(OC)cc3)[C@@H]2C1,12.7%
23,COc1cc(OC)nc(NC(=O)CCl)n1,-2.63%
24,CC(=O)c1cccc(NC(=S)N2CCN(S(C)(=O)=O)CC2)c1,3.24%

row,SMILES,max response
1,O=C(O)CCC(=O)N(Cc1ccccc1)Cc1ccccc1,-1.7%
2,COc1ccc(C(=O)c2c(C)c(CCC#N)n3ccccc23)c(OC)c1,-1.97%
3,COc1ccc2c(c1)CCc1c(C(=O)N3CCCC3)noc1-2,36.2% (active)
4,COc1cc2cc(C(=O)N/N=C/c3cccc(OC)c3OC)[nH]c2cc1OC,0.0255%
5,CCc1ccc(OCC2c3cc(OC)c(OC)cc3CCN2C(C)=O)cc1 (stereo not given),-2.66%
6,Cc1ccc(Cn2nnc3c(=O)[nH]c(C4CCN(S(=O)(=O)/C=C/c5ccccc5)CC4)nc32)cc1,-2.92%
7,O=[N+]([O-])c1cc(C(F)(F)F)ccc1NN=C1CCCC1,-3.4%
8,O=C(Nc1cccc(F)c1)c1coc(=O)c(Br)c1,22.1% (active)
9,NS(=O)(=O)c1ccc(CCNC(=O)c2ccc([N+](=O)[O-])cc2[N+](=O)[O-])cc1,-3.47%
10,CN1CCN(CC(=O)Nc2sc3c(c2C#N)CCC(C(C)(C)C)C3)CC1 (stereo not given),-3.82%
11,CCOc1ccccc1N1CN(Cc2ccccc2)CNC1=S,-1.15%
12,O=C(Cn1ncc(N2CCCC2)c(Br)c1=O)c1ccc(Cl)cc1,21.9% (active)
13,O=C(NC(=S)Nc1ccccc1C(=O)O)c1ccc(-c2ccc(Br)cc2)o1,45.5% (active)
14,C=CCSc1nc2c(c(=O)[nH]c(=O)n2C)n1Cc1ccccc1,-3.59%
15,COc1ccc(Nc2nc(Cl)nc(NCc3ccco3)n2)cc1,5.68%
16,COC(=O)c1cccc(N(C(=O)c2ccco2)C(C(=O)NC2CCCC2)c2ccco2)c1 (stereo not given),-1.82%
17,COc1ccccc1OCCCC(=O)Nc1ccc2c(c1)OCCO2,32.1% (active)
18,Cc1cc(C)nc(-n2ncc3c2CC(c2ccc(C(C)C)cc2)CC3=O)n1 (stereo not given),3.79%
19,CCOc1cc(CN2CCCC(CO)(Cc3ccc(F)cc3F)C2)ccc1OC (stereo not given),-0.883%
20,c1c2c(cc3sc(N4CCCCC4)nc13)OCCO2,25.6% (active)
21,CC(C)Cc1cc(C(=O)NCCc2ccccc2)no1,53.1% (active)
22,O=C(Nc1ccccc1N1CCCCC1)c1cccc(F)c1,3.77%
23,C=C1CCN(C(CC(C)C)C(=O)N2CCOCC2)S(=O)(=O)c2ccccc21 (stereo not given),4.95%
24,COc1ccc(-c2cn3ccsc3n2)cc1,42.7% (active)

row,SMILES,max response
1,Cc1ccc(S(=O)(=O)CCC(=O)OCc2ccccc2)cc1,0.648%
2,COCCCNC(=O)CNC(=O)c1nn(-c2ccc(OC)cc2)c(=O)c2ccccc12,-1.37%
3,N=C1C(c2nc3ccccc3s2)=C(O)CN1NC(=O)c1ccc([N+](=O)[O-])cc1,38.2% (active)
4,C#CCN1C(=O)C(O)(CC(=O)c2cc(OC)ccc2OC)c2ccccc21 (stereo not given),-0.954%
5,CC1CCN(c2ccc([N+](=O)[O-])c(SCCO)c2)CC1,1.83%
6,CCOc1ccc(CCNC(=O)CCc2nnc3ccc(N4CCCC4)nn23)cc1OCC,1.2%
7,Clc1ccccc1CSc1nnc(-c2ccco2)c(-c2ccco2)n1,8.29%
8,O=C(CSCc1ccccc1)Nc1ccccc1,54.4% (active)
9,COc1ccc(C(=O)COC(=O)c2nn(C)c(=O)c3ccccc23)c(OC)c1,4.36%
10,CCCOc1ccc(CNC(=O)C2CCN(c3nn4c(=O)cc(C)nc4s3)CC2)cc1,-3.96%
11,COc1ccc(C(C[N+](=O)[O-])n2nc(C)cc2C)cc1 (stereo not given),-0.331%
12,CCOC(=O)c1csc(NC(=O)c2ccc(S(=O)(=O)N3CCCC3)cc2)n1,-1.54%
13,O=C(Nc1cccc2ccccc12)N1CCN(Cc2ccc3c(c2)OCO3)CC1,-0.788%
14,Cc1cc(/C=N/NC(=O)CC2(C)OCCO2)c(C)n1-c1ccc(Cl)c(Cl)c1,-1.92%
15,Cc1ccccc1CN1C[C@@H]2C[C@@H](c3cn(C)nc3-c3ccccc3)N3CCC[C@@]23C1=O,-1.2%
16,CSc1ncc(C(=O)NCCCc2ccccc2)c(C)n1,10.8%
17,CCOC(=O)c1cc2n(c1N)-c1ccccc1C2=O,16.1% (active)
18,Cc1ccc(-c2ccc(=O)n(Cc3ccc(F)cc3Cl)n2)cc1,7.94%
19,CCNS(=O)(=O)c1ccc(CCC(=O)N2CCN(c3ccc(OC)cc3)CC2)cc1,2.4%
20,c1cnc(N2CCN(c3ccc4ccccc4n3)CC2)nc1,53% (active)
21,CC1CCN(C(=O)CCc2nnc3ccc(NCc4ccco4)nn23)CC1,-0.588%
22,CC(C)(C)C1CCC(OC(=O)CCC(=O)Nc2ccccc2)CC1 (stereo not given),4.12%
23,NC(=O)COc1ccccc1C(=O)NC12CC3CC(CC(C3)C1)C2,0.476%
24,COc1ccc(-n2c(-c3ccc(OC)c(OC)c3)n[nH]c2=S)cc1,-1.61%

row,SMILES,max response
1,Cn1cnnc1SCc1nnc(-c2ccccc2Br)o1,24% (active)
2,COc1ccc(NC(=S)N2N=CCC2c2ccccc2)cc1 (stereo not given),36.2% (active)
3,CN(C)/N=C/c1cc(Cl)cc([N+](=O)[O-])c1O,-1.13%
4,COC(=O)c1c(NC(=O)C2CC(C)=C(C)CC2C(=O)O)sc2c1CCCCC2 (stereo not given),-1.42%
5,CCN(CC(=O)Nc1ccccc1OC)C(=O)Cn1cnc2ccccc2c1=O,1.69%
6,Cc1nonc1NC(=O)c1ccccc1Br,6.09%
7,CCC(C)NC(=O)C1c2ccccc2C(=O)N1Cc1ccccc1 (stereo not given),7.68%
8,COc1cccc(CN(C)CC(O)COC(c2ccccc2)c2ccccc2C)c1 (stereo not given),-4.62%
9,CCCc1nc(SCC(=O)N2CCCC2)c2c(=O)n(C)c(=O)n(C)c2n1,-1.08%
10,CC(CNC(=O)c1ccc(Br)o1)NC(=O)c1ccc(Br)o1 (stereo not given),-3.59%
11,c1csc(-c2nnc(COc3ncnc4sccc34)o2)c1,-1.52%
12,O=C(CN1C(=O)c2cccnc2Oc2ccc(Cl)cc21)NCCc1ccccc1,18.6%
13,CCOC(=O)CSc1nnc(-c2ccncc2)o1,1.84%
14,CCc1cccc(NC(=O)CCCN2C(=O)C(c3ccccc3)Oc3cccnc32)c1 (stereo not given),11.2%
15,COc1ccccc1NC(=O)CCN1CCN(c2ccc(Cl)cc2)CC1,-0.528%
16,N#C/C=C1\Sc2ccccc2C(=O)N1CC(=O)N1CCN(S(=O)(=O)c2ccccc2)CC1,27.7% (active)
17,COc1ccc(CS(=O)/C(Cl)=C(/Cl)C(=O)Nc2ccc(OC)nc2)cc1 (stereo not given),-16.6%
18,O=C(CN1CCCCCC1)Nc1c(Cl)cc(Cl)cc1Cl,21.3% (active)
19,O=C(Nc1ccccc1)c1ccc(NC(=O)c2cccs2)cc1,-4.38%
20,C=CCn1c(=S)sc2c(=O)[nH]c(C)nc21,6.52%
21,CS(=O)(=O)N(CC(=O)N1CCCCCC1)c1cccc(Cl)c1Cl,-2.66%
22,COc1ccc(S(=O)(=O)NC(C)c2ccccc2)cc1C(=O)N1CCCCC1 (stereo not given),8.07%
23,Cn1c(=NC(=O)c2ccc3c(c2)OCCO3)sc2cc(S(C)(=O)=O)ccc21,3.13%
